Publication PMC5700166
Changes are numbered by the printed parent chain.

Columns and labels:
Assay in all cases: protein-binding microarray (PBM); PBM: ~300 nM protein, 6 mM HEPES pH 7.8, 80 mM KCl, 0.5 mM EDTA, 0.5 mM EGTA, 6% glycerol, 35 ng/ul poly-dIdC, 1% milk, 1 h, room temperature; Ap Aiptasia and Nv Nematostella (sea anemones) / Co Capsaspora / Aq Amphimedon (sponge) / Dm Drosophila / Hu human; RHD is the Rel homology domain; high values mean tight binding
Settings in all cases: dsDNA, one strand shown
GST-Ap-NF-kB RHD = target: T1, GST-Ap-NF-kB RHD (Exaiptasia pallida (Aiptasia), UniProt A0A913YAJ5 2-422)
T1 sequence: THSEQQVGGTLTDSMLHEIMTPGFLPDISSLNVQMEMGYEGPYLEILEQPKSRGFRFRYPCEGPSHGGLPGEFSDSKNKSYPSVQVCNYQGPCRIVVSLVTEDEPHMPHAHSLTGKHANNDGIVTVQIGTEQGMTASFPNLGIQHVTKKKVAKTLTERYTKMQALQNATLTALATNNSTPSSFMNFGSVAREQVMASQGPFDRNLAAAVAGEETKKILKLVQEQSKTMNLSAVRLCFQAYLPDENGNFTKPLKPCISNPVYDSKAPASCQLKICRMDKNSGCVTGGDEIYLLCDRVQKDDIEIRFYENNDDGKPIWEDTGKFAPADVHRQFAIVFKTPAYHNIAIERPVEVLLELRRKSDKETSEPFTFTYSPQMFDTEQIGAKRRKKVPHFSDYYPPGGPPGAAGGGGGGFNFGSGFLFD

[1] = target: T2, GST-Nv-NF-kB (Cys allele) (Nematostella vectensis, UniProt E5G601 2-411)
T2 sequence: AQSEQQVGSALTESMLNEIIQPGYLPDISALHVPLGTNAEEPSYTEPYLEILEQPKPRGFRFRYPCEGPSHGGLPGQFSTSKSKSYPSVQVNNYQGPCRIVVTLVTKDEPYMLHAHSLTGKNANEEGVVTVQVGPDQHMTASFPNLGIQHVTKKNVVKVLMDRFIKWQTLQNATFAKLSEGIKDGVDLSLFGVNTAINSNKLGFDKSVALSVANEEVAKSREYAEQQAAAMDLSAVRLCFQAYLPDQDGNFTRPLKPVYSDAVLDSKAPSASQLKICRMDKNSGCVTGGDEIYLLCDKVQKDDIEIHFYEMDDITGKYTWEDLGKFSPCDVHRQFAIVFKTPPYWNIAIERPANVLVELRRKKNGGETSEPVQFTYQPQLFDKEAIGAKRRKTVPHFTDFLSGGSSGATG

[2] = target: T3, GST-Nv-NF-kB (Ser allele) (Nematostella vectensis, UniProt A7UNT2 2-411)
T3 sequence: T2 sequence with Q21R, C66S, S207N, E215Q, V217A, E225K, A268E, D399E

GST-Co-NF-kB = target: T4, GST-Co-NF-kB (Capsaspora owczarzaki, UniProt F1ARL5 200-546)
T4 sequence: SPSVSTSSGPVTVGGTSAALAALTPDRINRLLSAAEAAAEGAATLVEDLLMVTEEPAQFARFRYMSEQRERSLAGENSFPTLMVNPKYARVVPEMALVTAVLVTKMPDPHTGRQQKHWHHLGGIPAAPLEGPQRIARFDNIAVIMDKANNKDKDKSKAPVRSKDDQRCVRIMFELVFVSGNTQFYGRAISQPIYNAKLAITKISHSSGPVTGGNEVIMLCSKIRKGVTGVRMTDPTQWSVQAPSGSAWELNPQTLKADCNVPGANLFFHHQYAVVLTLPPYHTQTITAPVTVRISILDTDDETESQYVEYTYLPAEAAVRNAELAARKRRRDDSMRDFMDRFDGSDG

GST-Dm-Relish = target: T5, GST-Dm-Relish (Drosophila melanogaster, UniProt Q94527 99-473)
T5 sequence: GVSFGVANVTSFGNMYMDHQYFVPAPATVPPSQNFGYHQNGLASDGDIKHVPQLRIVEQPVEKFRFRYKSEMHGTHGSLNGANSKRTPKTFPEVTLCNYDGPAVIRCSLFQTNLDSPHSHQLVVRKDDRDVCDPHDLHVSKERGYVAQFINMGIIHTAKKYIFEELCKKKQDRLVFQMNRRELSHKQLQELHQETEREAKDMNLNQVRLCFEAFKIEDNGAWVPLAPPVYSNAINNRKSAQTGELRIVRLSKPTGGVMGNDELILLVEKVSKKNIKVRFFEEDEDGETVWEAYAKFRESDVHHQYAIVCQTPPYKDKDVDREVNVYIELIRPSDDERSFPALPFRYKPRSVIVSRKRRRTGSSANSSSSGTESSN

GST-Aq-NF-kB = target: T6, GST-Aq-NF-kB (Amphimedon queenslandica, UniProt A9Y5G7 2-389)
T6 sequence: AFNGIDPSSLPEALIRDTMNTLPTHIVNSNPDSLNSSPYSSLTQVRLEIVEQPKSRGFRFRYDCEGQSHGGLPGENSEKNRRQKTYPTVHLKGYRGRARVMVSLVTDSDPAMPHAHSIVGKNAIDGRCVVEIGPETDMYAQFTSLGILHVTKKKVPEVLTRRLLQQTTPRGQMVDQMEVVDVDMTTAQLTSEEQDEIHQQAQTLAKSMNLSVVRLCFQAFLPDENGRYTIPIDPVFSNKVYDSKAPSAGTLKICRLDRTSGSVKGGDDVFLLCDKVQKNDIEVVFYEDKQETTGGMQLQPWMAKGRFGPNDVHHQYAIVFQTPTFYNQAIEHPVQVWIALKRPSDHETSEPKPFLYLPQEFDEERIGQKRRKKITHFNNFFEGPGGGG

GST-Hu-p50 = GST-Hu-p50 (Homo sapiens, UniProt P19838 7-356)
GST-Hu-p50, sequence (P19838 7-356): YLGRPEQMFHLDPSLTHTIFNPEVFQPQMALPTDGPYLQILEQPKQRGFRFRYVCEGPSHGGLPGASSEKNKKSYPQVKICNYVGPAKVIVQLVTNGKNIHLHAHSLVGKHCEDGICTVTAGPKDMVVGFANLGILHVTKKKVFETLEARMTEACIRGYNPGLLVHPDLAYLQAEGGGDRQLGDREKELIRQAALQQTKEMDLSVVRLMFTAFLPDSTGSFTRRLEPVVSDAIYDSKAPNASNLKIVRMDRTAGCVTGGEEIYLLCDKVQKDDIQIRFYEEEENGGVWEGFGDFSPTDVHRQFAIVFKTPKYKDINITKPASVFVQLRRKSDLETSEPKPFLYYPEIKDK

| Sequence | binding signal (GST-Ap-NF-kB RHD) [z-score] | binding signal [1] [z-score] | binding signal [2] [z-score] | binding signal (GST-Co-NF-kB) [z-score] | binding signal (GST-Dm-Relish) [z-score] | binding signal (GST-Aq-NF-kB) [z-score] | binding signal (GST-Hu-p50) [z-score] |
| --- | --- | --- | --- | --- | --- | --- | --- |
| CCGATTAACATCAGGGGGATTTATGATGTTAATCGGGTCTTGATTCGCTTGACGCTGCTG | 8.91 | 9.22 | 10 | 6.7 | 8.87 | 7.3 | 7.42 |
| CCGATTAACATCAAGAAGTCCCCTGATGTTAATCGGGTCTTGATTCGCTTGACGCTGCTG | 7.72 | 7.86 | 7.55 | 3.14 | 7.58 | 6.79 | 6.73 |
| CCGATTAACATCAAAAATCCCCTTGATGTTAATCGGGTCTTGATTCGCTTGACGCTGCTG | 10.4 | 12.3 | 13.5 | 4.34 | 10.1 | 8.57 | 8.54 |
| CCGATTAACATCAGCAACCCCCCTGATGTTAATCGGGTCTTGATTCGCTTGACGCTGCTG | 5.04 | 3.58 | 3.86 | 2.82 | 6.14 | 4.16 | 4.83 |
| CCGATTAACATCAGGGTTTCCCATGATGTTAATCGGGTCTTGATTCGCTTGACGCTGCTG | 3.12 | 3.27 | 2.81 | 2.84 | 8.13 | 4.6 | 2.14 |
| CCGATTAACATCAGAAAATTCCCTGATGTTAATCGGGTCTTGATTCGCTTGACGCTGCTG | 6.03 | 9.51 | 8 | 4.76 | 7.55 | 7.67 | 6.47 |
| CCGATTAACATCAACAAAATCCCTGATGTTAATCGGGTCTTGATTCGCTTGACGCTGCTG | 3.4 | 3.64 | 3.66 | 1.89 | 6.66 | 3.47 | 2.65 |
| CCGATTAACATCAAATTGTCCCCTGATGTTAATCGGGTCTTGATTCGCTTGACGCTGCTG | 4.64 | 5.87 | 6.62 | 6.08 | 2.6 | 4.84 | 4.96 |
| CCGATTAACATCAGAATTTTCCCTGATGTTAATCGGGTCTTGATTCGCTTGACGCTGCTG | 4.45 | 7.42 | 7.41 | 5.08 | 2.3 | 6.44 | 5.01 |
| CCGATTAACATCAGGGGAAACTATGATGTTAATCGGGTCTTGATTCGCTTGACGCTGCTG | 6.82 | 7.81 | 10.9 | 9.61 | 3.46 | 5.53 | 6.14 |
| CCGATTAACATCAAAAGTCCCCCTGATGTTAATCGGGTCTTGATTCGCTTGACGCTGCTG | 8.58 | 8.14 | 8.36 | 7.93 | 9.15 | 7.54 | 6.72 |
| CCGATTAACATCAGAACTCCCCCTGATGTTAATCGGGTCTTGATTCGCTTGACGCTGCTG | 7.91 | 6.48 | 7.12 | 6.15 | 5.58 | 6.48 | 7.11 |
| CCGATTAACATCAGGGGAGATAATGATGTTAATCGGGTCTTGATTCGCTTGACGCTGCTG | 5.17 | 5.28 | 5.56 | 6.03 | 1.79 | 2.74 | 3.67 |
| CCGATTAACATCACAACTTTCCCTGATGTTAATCGGGTCTTGATTCGCTTGACGCTGCTG | 3.73 | 5.95 | 6.13 | 4.34 | 2.04 | 5.94 | 4.21 |
| CCGATTAACATCATCAGGGGAAATGATGTTAATCGGGTCTTGATTCGCTTGACGCTGCTG | 5.62 | 7.05 | 8.79 | 5.8 | 2.39 | 4.58 | 5.42 |
| CCGATTAACATCAGGATTCCCCCTGATGTTAATCGGGTCTTGATTCGCTTGACGCTGCTG | 11.3 | 10.5 | 9.81 | 8.01 | 10.2 | 8.67 | 7.26 |
| CCGATTAACATCAGGGGGAAACCTGATGTTAATCGGGTCTTGATTCGCTTGACGCTGCTG | 8.24 | 8.06 | 9.71 | 9.35 | 7.54 | 7.94 | 7.23 |
| CCGATTAACATCAAGTTTCCCCCTGATGTTAATCGGGTCTTGATTCGCTTGACGCTGCTG | 8.07 | 8.22 | 11.2 | 11.4 | 4.83 | 6.51 | 7.11 |
| CCGATTAACATCAAGGGGGATTCTGATGTTAATCGGGTCTTGATTCGCTTGACGCTGCTG | 9.03 | 8.85 | 10.3 | 4.93 | 8.21 | 7.13 | 7.71 |
| CCGATTAACATCACGTTTTCCCCTGATGTTAATCGGGTCTTGATTCGCTTGACGCTGCTG | 7.13 | 7.87 | 10.1 | 8.47 | 4.49 | 5.5 | 5.96 |
| CCGATTAACATCAACATTCCCCCTGATGTTAATCGGGTCTTGATTCGCTTGACGCTGCTG | 7.55 | 8.25 | 8.8 | 9.34 | 4.3 | 6.29 | 6.48 |
| CCGATTAACATCAGGGGACCACCTGATGTTAATCGGGTCTTGATTCGCTTGACGCTGCTG | 4.71 | 3.46 | 2.99 | 2.22 | 6.1 | 4.66 | 3.71 |
| CCGATTAACATCAGGAGCTCCCCTGATGTTAATCGGGTCTTGATTCGCTTGACGCTGCTG | 4.8 | 2.61 | 1.84 | 2.71 | 1.84 | 4.7 | 2.1 |
